This note sets out measurements from ChEMBL document CHEMBL2218924, “A broad activity screen in support of a chemogenomic map for kinase signalling research and drug discovery” (Biochem J, 2013).

For test [1], the target named is T1, Mitogen-activated protein kinase 13 (Homo sapiens) (UniProt O15264).
T1 sequence (whole entry): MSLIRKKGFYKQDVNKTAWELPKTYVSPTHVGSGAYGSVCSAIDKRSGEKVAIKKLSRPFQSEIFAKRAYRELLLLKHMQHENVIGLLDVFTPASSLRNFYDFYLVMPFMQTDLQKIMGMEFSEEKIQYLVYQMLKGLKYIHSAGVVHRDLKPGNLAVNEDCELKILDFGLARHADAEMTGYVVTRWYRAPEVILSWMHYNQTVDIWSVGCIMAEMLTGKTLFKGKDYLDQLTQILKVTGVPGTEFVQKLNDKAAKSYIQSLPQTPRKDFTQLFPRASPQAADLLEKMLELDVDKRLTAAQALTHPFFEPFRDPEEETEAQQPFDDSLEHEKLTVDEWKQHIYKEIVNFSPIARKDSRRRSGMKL
Particulars: at 10 µM.

Test [2] concerns the target T2, Serine/threonine-protein kinase Sgk1 (Homo sapiens) (UniProt O00141).
T2 sequence (whole entry): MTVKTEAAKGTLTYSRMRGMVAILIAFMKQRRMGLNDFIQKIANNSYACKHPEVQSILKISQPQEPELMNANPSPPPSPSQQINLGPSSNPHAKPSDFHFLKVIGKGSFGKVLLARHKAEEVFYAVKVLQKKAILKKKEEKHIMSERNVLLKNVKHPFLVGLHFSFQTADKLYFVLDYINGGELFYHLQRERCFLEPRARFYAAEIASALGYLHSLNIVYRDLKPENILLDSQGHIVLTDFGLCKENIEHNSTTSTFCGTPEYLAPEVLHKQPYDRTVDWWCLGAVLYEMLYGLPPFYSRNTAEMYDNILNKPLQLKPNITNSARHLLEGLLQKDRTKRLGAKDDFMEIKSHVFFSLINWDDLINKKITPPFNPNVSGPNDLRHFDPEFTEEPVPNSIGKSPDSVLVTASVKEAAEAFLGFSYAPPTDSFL
As to conditions: at 1 µM.

Test [3] concerns the target T2, Serine/threonine-protein kinase Sgk1 (Homo sapiens). As to conditions: at 10 µM.
The target in test [4] is T3, Serine/threonine-protein kinase Sgk2 (Homo sapiens) (UniProt Q9HBY8).
T3 sequence (whole entry): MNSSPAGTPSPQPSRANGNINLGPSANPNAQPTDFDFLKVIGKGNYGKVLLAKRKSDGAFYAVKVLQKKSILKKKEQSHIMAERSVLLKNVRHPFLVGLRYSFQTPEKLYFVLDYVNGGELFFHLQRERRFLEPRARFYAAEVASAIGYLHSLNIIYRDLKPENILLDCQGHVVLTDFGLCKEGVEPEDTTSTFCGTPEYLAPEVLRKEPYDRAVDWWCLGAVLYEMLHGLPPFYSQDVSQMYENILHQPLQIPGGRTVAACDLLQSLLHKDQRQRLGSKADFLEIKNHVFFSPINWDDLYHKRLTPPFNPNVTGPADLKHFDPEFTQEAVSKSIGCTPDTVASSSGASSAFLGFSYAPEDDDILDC
As to conditions: at 1 µM.

In test [5] the target is T3, Serine/threonine-protein kinase Sgk2 (Homo sapiens). Particulars: at 10 µM.
In test [6] the target is T4, Serine/threonine-protein kinase Sgk3 (Homo sapiens) (UniProt Q96BR1).
T4 sequence (whole entry): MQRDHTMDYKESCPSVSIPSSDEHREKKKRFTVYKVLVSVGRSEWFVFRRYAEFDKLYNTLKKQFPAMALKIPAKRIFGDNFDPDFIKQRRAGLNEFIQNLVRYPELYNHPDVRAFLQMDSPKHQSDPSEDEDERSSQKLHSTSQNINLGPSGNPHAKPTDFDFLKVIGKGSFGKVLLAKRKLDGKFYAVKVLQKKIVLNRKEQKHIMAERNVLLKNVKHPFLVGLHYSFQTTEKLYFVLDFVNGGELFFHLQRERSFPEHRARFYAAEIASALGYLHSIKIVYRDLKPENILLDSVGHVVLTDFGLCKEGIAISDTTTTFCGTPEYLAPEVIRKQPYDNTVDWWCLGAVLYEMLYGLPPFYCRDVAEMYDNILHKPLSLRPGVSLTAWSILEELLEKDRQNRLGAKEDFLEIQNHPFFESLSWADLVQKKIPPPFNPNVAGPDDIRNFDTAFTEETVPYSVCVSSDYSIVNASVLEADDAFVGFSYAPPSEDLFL
Particulars: at 10 µM.

Test [7] deals with Serine/threonine-protein kinase SIK1 (Homo sapiens) (UniProt P57059). As to conditions: at 1 µM.
Chain of Serine/threonine-protein kinase SIK1 (Homo sapiens) (P57059 whole entry): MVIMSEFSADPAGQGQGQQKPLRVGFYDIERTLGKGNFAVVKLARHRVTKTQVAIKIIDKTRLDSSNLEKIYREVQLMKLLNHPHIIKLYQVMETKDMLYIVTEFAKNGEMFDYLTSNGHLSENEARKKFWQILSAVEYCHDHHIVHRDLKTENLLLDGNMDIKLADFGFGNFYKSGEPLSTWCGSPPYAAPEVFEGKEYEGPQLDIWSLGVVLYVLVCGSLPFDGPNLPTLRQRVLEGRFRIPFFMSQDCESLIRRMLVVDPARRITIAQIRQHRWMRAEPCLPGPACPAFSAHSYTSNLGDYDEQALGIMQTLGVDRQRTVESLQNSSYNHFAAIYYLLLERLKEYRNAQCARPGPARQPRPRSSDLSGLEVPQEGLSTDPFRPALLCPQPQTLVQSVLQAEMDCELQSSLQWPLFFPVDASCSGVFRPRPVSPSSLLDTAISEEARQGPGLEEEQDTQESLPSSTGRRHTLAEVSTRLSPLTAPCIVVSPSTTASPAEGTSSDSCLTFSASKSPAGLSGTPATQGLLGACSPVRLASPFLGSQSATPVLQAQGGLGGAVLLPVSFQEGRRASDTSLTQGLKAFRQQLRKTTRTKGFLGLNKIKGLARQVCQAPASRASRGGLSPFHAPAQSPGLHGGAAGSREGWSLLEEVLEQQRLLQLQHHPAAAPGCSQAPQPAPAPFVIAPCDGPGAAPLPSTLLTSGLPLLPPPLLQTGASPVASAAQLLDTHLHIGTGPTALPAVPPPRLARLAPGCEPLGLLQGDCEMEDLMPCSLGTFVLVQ
For test [8] the target is unchanged. As to conditions: at 10 µM.
Test [9] has as its target SRSF protein kinase 1 (Homo sapiens) (UniProt Q96SB4). As to conditions: at 1 µM.
For test [10] the target is unchanged. As to conditions: at 10 µM.
Test [11] deals with SRSF protein kinase 2 (Homo sapiens) (UniProt P78362). As to conditions: at 1 µM.
Chain of SRSF protein kinase 2 (Homo sapiens) (P78362 whole entry, looked up): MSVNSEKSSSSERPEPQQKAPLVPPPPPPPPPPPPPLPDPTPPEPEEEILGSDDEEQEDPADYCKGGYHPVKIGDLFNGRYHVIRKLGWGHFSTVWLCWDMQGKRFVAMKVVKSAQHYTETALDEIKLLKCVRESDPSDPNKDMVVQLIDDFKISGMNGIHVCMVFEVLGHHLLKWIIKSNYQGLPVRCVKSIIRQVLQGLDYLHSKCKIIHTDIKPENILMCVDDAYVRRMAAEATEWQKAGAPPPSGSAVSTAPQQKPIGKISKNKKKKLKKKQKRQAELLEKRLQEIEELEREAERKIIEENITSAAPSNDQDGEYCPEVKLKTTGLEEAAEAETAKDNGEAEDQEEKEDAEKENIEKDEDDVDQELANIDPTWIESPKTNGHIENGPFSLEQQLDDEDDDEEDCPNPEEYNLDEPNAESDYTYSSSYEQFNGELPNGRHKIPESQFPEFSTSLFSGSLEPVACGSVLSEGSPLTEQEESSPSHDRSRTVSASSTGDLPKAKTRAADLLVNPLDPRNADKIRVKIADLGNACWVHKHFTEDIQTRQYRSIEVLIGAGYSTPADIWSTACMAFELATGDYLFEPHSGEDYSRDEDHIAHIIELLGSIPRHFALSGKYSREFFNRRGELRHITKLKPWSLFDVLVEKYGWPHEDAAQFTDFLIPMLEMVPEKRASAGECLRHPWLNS
For test [12] the target is unchanged. As to conditions: at 10 µM.
The target of test [13] is Serine/threonine-protein kinase 33 (Homo sapiens) (UniProt Q9BYT3). As to conditions: at 1 µM.
Chain of Serine/threonine-protein kinase 33 (Homo sapiens) (Q9BYT3 whole entry, looked up): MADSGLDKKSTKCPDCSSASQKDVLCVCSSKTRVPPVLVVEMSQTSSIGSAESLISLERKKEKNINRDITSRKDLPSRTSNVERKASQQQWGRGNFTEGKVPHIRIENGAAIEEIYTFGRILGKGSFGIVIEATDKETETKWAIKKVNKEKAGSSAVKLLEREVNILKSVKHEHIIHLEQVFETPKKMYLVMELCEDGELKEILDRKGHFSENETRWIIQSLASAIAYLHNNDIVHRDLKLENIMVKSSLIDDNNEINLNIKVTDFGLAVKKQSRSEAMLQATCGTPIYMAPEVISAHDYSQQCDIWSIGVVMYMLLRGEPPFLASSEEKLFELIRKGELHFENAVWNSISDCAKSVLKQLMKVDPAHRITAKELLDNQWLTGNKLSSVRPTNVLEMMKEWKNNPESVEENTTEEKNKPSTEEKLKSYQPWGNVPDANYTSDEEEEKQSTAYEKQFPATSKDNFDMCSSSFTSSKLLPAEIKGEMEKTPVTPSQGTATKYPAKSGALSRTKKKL
Test [14] has the same target. As to conditions: at 10 µM.
In test [15] the target is Serine/threonine-protein kinase PLK2 (Homo sapiens) (UniProt Q9NYY3). Particulars: at 1 µM.
Chain of Serine/threonine-protein kinase PLK2 (Homo sapiens) (Q9NYY3 whole entry, looked up): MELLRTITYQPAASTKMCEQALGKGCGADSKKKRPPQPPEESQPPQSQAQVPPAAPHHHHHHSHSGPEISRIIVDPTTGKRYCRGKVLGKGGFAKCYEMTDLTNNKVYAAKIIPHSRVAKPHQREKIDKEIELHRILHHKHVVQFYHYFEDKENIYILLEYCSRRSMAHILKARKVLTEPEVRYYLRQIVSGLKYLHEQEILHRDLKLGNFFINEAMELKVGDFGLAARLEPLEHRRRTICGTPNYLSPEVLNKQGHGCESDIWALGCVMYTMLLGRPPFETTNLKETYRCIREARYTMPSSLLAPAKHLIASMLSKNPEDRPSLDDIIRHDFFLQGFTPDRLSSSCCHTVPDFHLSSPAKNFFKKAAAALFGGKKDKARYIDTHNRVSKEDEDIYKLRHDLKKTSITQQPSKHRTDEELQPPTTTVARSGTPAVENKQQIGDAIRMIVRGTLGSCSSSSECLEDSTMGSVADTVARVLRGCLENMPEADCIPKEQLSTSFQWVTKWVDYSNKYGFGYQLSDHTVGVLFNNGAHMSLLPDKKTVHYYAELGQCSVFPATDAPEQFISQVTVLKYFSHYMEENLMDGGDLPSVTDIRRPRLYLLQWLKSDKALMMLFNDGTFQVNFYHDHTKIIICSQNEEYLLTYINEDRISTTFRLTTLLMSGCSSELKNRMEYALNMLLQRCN
The target is the same in test [16]. Particulars: at 10 µM.
Test [17] addresses Tyrosine-protein kinase SYK (Homo sapiens) (UniProt P43405). Particulars: at 1 µM.
The target in test [18] is Mitogen-activated protein kinase 11 (Homo sapiens) (UniProt Q15759). Particulars: at 1 µM.
Chain of Mitogen-activated protein kinase 11 (Homo sapiens) (Q15759 whole entry): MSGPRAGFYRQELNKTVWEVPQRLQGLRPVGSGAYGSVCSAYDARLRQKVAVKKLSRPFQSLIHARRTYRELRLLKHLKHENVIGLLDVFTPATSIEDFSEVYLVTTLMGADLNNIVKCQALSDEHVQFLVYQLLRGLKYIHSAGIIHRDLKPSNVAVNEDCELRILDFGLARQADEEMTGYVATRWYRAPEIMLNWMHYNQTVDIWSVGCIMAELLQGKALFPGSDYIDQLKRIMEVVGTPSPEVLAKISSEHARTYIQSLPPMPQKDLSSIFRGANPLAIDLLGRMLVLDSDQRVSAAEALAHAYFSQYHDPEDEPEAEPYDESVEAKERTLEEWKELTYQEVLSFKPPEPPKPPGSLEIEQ
For test [19] the target is unchanged. Particulars: at 10 µM.
For test [20], the target named is T1, Mitogen-activated protein kinase 13 (Homo sapiens). Particulars: at 1 µM.

Chain of SRSF protein kinase 1 (Homo sapiens) (Q96SB4 whole entry): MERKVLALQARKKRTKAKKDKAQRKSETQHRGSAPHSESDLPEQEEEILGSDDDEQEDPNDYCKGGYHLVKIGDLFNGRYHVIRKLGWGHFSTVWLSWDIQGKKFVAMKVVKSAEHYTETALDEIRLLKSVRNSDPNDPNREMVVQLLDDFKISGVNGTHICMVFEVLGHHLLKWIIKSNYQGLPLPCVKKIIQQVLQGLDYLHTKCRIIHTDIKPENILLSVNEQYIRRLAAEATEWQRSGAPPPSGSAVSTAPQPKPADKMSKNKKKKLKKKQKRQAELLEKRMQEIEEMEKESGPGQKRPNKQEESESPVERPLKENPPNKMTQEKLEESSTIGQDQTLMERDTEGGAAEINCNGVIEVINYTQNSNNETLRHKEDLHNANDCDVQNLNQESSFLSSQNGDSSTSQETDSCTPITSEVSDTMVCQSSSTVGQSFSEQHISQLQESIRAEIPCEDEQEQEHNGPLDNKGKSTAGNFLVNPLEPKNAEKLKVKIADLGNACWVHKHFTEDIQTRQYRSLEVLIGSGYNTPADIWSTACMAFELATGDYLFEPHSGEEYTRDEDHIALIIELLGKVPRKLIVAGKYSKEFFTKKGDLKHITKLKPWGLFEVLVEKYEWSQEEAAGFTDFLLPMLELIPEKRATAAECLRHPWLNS

Turning to `Cc1cc2ncc(-c3ccccc3)nc2cc1C`, the residual activity was determined as 102% in test [1]; 102% in test [2]; 102% in test [3]; 99% in test [4]; 107% in [5]; 90% in test [6]. In addition, the residual activity in [7] was determined as 80%; in test [8], 110%; in test [9], 108%; in [10] it was 97%; in test [11] it was 104%; in test [12] it was 102%. In addition, the residual activity in test [13] stood at 100%; in test [14], 98%; in [15] it was 101%; in test [16], 106%; in test [17], 125%.

For `Cc1nc(-c2ccccc2)c(-c2ccncc2)o1`, the residual activity was 105% in [18]; 58% in [19]; 107% in [20]; 103% in test [1]; 107% in [2]; 86% in test [3]. In addition, the residual activity in test [4] came out at 126%; in test [5], 89%; in test [6] it was 91%; in test [7], 138%; in test [8], 100%; in [9], 111%. Moreover, the residual activity in [10] is 109%; in test [11] it was 98%; in [12], 81%; in test [13] it was 103%; in test [14], 102%; in test [15], 108%. In addition, the residual activity was found to be 104% in test [16] and 112% in [17].

For the compound `O=C1Nc2ccc(Br)cc2/C1=C\c1cc2c([nH]1)CCCC2`, the residual activity in test [18] amounted to 98%; in [19], 79%; in [20], 111%; in test [1], 109%; in test [2], 104%; in test [3], 84%. Also, the residual activity in test [4] stood at 111%; in test [5], 109%; in test [7], 97%; in test [8] it was 107%; in [15] it was 105%; in test [16], 99%. The residual activity in test [17] worked out at 123%.

For the compound `Cc1cc(Nc2nc(-c3ccccc3)nc3ccccc23)n[nH]1`, the residual activity was 97% in [18]; 97% in test [20]; 63% in test [1]; 77% in test [4]; 55% in test [5]; 60% in [7]. Besides, the residual activity was 10% in test [8]; 73% in test [9]; 15% in [10]; 67% in test [11]; 17% in test [12]; 77% in [13]. Further, the residual activity was found to be 24% in test [14], 56% in test [16] and 16% in [17].

As to `CCN(CC)C(=O)c1ccc(Nc2nc(OCC3CCCCC3)c3nc[nH]c3n2)cc1`, the residual activity in test [20] was 99%; in test [1], 64%; in test [2] it was 77%; in test [3] it was 61%; in [7], 37%; in test [8], 4%. For the same compound, the residual activity is 43% in test [10]; 74% in [11]; 31% in test [12]; 82% in test [13]; 18% in test [14]; 64% in test [17].

With `COc1cc2ncnc(Nc3ccc(O)c(Br)c3)c2cc1OC`, the residual activity in [18] turned out to be 93%; in test [19] it was 58%; in [20] it was 111%; in test [1], 83%; in test [2], 71%; in [3], 87%. Besides, the residual activity in test [4] stood at 62%; in [5], 48%; in [6], 86%; in test [7], 90%; in test [8], 22%; in test [9], 103%. For the same compound, the residual activity in test [10] was determined as 100%; in [11], 93%; in [12] it was 88%; in [13] it was 76%; in test [14] it was 45%; in test [15], 93%. Besides, the residual activity was 85% in test [16] and 99% in test [17].

Take `Cc1cncc2cccc(S(=O)(=O)N3CCCN(C(=O)CN)C[C@H]3C)c12`: the residual activity is 100% in [18]; 95% in [19]; 97% in test [20]; 98% in [1]; 88% in test [2]; 88% in [6]. Also, the residual activity is 84% in test [7]; 90% in [8]; 94% in test [11]; 94% in test [12]; 93% in [16].
